Bioassay records as filed in PubChem.
An excerpt weighted towards active compounds, which were near 19% of everything screened.
DT40 TDP1 CPT – growth inhibition of DT40 Tdp1-/-;hTDP1 cells with camptothecin (screen for TDP1 inhibitors); chicken DT40 Tdp1-/-;hTDP1 cells + 20 nM CPT, ATP luminescence, 48 h; Potency, µM (titrated, usually from 46.2 µM), without a hit: top-dose activity change, negative = growth inhibition, most hits filed as inhibitors; actives 12% (n = 420,000); AID 686979; note: potency is the fitted concentration of half-maximal effect; nearly all actives have a fitted effect of over 55% in size
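Chicken DT40 Tdp1-/- cells stably complemented with human TDP1 were seeded at 400 cells/well in medium containing 20 nM camptothecin, exposed to pin-transferred compounds, and grown at 37 °C for at least 48 hr. Viability was read as ATP luminescence.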
IL1B secr inh – inhibitors of inflammasome signaling (IL-1 beta secretion). actives 4.7% (n = 360,000). AID 743279. THP-1 LPS/ATP IL-1B secretion, AlphaLISA, 16 h; stronger effect = lower value. activity change, % at 57.5 µM; in the data active = activity change below about -50%; inconclusive = mostly about -30% to -49%
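THP-1 cells pretreated 1 hr with compounds (up to 57.5 uM final), then stimulated with LPS (250 ng/mL final) plus ATP (1.25 mM final); secreted IL-1B measured by AlphaLISA after 16 hr, decreased signal indicating inhibition.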
uPA surface inh – blocks generation of uPA at the cell surface. actives 0.31% (n = 330,000). cell surface uPA generation assay, qHTS. AID 540303. Potency, µM (top dose mostly 38.3 µM), without a hit: at the highest dose activity change, negative = inhibition, most hits filed as inhibitors; active = well fitted inhibition curve with a large enough effect; inconclusive = small, poorly fitted or top-dose-only effect; inactive = no such curve, though single readings can be large or run the other way; tested in mouse RAW 264.7 cells; note: potency is the fitted concentration of half-maximal effect; nearly all actives have a fitted effect of over 55% in size
TDP1 cell noCPT – qHTS for Inhibitors of human tyrosyl-DNA phosphodiesterase 1 (TDP1): qHTS in cells in absence of CPT. DT40 Tdp1-/- hTDP1 cells, no CPT, ATP luminescence, 48 h. Potency, µM (doses to about 46.2 µM), for the others: at the highest dose activity change, negative = growth inhibition, usual class: inhibitors. actives 15% (n = 420,000); note: potency is the fitted concentration of half-maximal effect; nearly all actives have a fitted effect of over 55% in size
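Growth of hTDP1-complemented DT40 Tdp1-knockout cells is measured by ATP luminescence after at least 48 hr compound exposure at 37 °C, with DMSO substituting for the 20 nM CPT used in the parallel screen.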
HT1080 IDH1KD tx – HT-1080 IDH1 knockdown cell toxicity (counter line). HT-1080 IDH1 knockdown viability, ATP luminescence, 48 h. Potency, µM (series often up to 46.1 µM), for the others: at the highest dose activity, negative = toxicity, usual class: cytotoxic. actives 2% (n = 360,000). AID 686971;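 note: potency is the fitted concentration of half-maximal effect; 0% = DMSO wells and -100% = cell-free medium wells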
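Luminescent ATP read-out (CellTiter-Glo, 10 min at room temperature) after 48 h compound exposure at 37 °C gave viability of IDH1-knockdown HT-1080 cells. Activity was normalised to DMSO and cell-free wells, then fitted as concentration-response curves.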
HT1080NT lethal – kills 2HG-producing HT-1080-NT fibrosarcoma cells | HT-1080-NT fibrosarcoma viability, CellTiter-Glo ATP luminescence, 48 h | actives 1.6% (n = 360,000) | Potency, µM (top dose mostly 46.1 µM), for the others: top-dose activity, negative = less viability, actives largely listed as cytotoxic;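 note: NT is the 2HG producing partner of a matched IDH1 knockdown line; potency is the fitted concentration of half-maximal effect; 0% = DMSO-treated cells and -100% = media-only wells without cells; nearly all actives have a fitted effect of over 55% in size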
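750 cells/well, RPMI + 5% FBS; 2 h settle, compound pin-transfer, 48 h at 37 degrees C. CellTiter-Glo 10 min RT, luminescence. Normalized to DMSO and media-only wells.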
An asterisk follows results filed as active; ? = inconclusive; . = not tested or not shown. Unless noted, calls come from the whole dose curve; as a rule, active = well fitted curve in the direction sought with a large enough effect; inconclusive = small, poorly fitted or top-dose-only effect, or another doubt; inactive = no such curve, though single readings can be large; an effect the other way counts as inactive or inconclusive. Unless noted, % is set by controls: 0 for no effect and ±100 for the full control effect.

SMILES | DT40 TDP1 CPT | IL1B secr inh | uPA surface inh | TDP1 cell noCPT | HT1080 IDH1KD tx | HT1080NT lethal
COc1ccc([N+](=O)[O-])cc1NC(=O)C(C)N(C)Cc1cccc(OC)c1OC (stereo not drawn) | 21µM* | 2 | -5% | 16µM* | -1% | 4%
Cc1ccc(N(C)S(=O)(=O)c2cccc(C(=O)OCC(=O)N(C)Cc3ccccc3)c2)cc1 | ? | 6 | . | ? | 5% | -3%
COc1cc2oc(=O)cc(CN3CCN(C(C)=O)CC3)c2cc1Cl | -21% | -19 | . | -3% | 13% | 3%
CCc1nc2ccc(C(=O)NCCN3CCOCC3)cn2c1N(C=O)Cc1ccc(OC)cc1 | 12% | 0 | . | -3% | -4% | 0%
COc1cc(/C=C2\SC(=S)N(CCC(=O)N3CCN(C)CC3)C2=O)cc(OC)c1OC | ? | -29 | -11% | 15µM* | -1% | -1%
Cc1ccc2c(=O)cc(C(=O)Nc3c(C(=O)c4ccccc4)oc4ccccc34)oc2c1 | -9% | . | . | 2% | . | .
C[C@@H]1COc2cccc(N3CCSCC3)c2S(=O)(=O)N1 | -18% | 22 | . | 3% | 1% | 13%
Cc1cc(C)c(S(=O)(=O)NCc2cccnc2)c(C)c1 | -6% | 47 | -13% | -17% | 1% | 0%
CC(NC(=O)c1ccc(F)cc1)c1ccc2c(c1)CCCC2 (stereo not drawn) | 21µM* | -4 | 4% | 13µM* | -5% | -9%
CCCCC/C=C\C/C=C\CCCCCCCC(=O)NC(C)c1ccccc1 (stereo not drawn) | -15% | . | . | 3% | . | .
CCN(CC)CCN(C(=O)c1ccc(S(=O)(=O)N(C)C2CCCCC2)cc1)c1nc2c(C)cccc2s1 | 23µM* | -13 | 13% | 21µM* | -10% | 0%
C=CCn1c(=O)n2ncnc2c2c3c(sc21)CCCC3 | -17% | 0 | -1% | ? | 7% | 0%
CN(CCOc1ccccc1)C(=O)c1cc(S(=O)(=O)N2CCOCC2)ccc1Cl | -18% | -5 | 3% | ? | -2% | -3%
COc1ccc(Cl)cc1NC(=O)NCCc1c(C)nn(C)c1C | ? | . | . | 16µM* | . | .
O=C(CSc1nc(=O)n(Cc2ccco2)c2c1CCC2)NCc1ccccc1Cl | -2% | . | . | -14% | . | .
CCOc1ccc(CN2CCN(S(=O)(=O)c3ccc(NC(C)=O)cc3)CC2)cc1 | ? | -17 | -1% | 15µM* | -30% | -11%
C/C(=N\NC(=O)c1cccc(C)c1O)c1ccc(NC(=O)Cc2ccccc2)cc1 | -22% | 10 | -9% | 0% | -14% | 0%
O=[N+]([O-])c1ccc(/C=N/NS(=O)(=O)c2ccc(Cl)cc2)o1 | 9.2µM* | -3 | -12% | 16µM* | -1% | -1%
N#CC1=C(SCc2ccccc2)NC(=O)CC1c1cccc(O)c1 (stereo not drawn) | -13% | -54* | 4% | -8% | 4% | 1%
CC(CCc1ccc(O)cc1)N1CCOc2c(O)cc(-c3nc4ccccc4s3)cc2C1 (stereo not drawn) | 18µM* | . | . | 16µM* | . | .
CN(C(=O)CO)c1c(I)c(C(=O)NCC(O)CO)c(I)c(C(=O)NCC(O)CO)c1I (stereo not drawn) | 1% | . | . | -4% | . | .
Cn1nnnc1SCC(=O)Nc1ccc(C(=O)N2CCN(Cc3ccccc3F)CC2)cc1 | -19% | -5 | 1% | 5% | 0% | 17%
Cc1ccc(S(=O)(=O)N2CCCC2C(=O)O)s1 (stereo not drawn) | -9% | 0 | 3% | -16% | -2% | 1%
COc1ccc(NC(=O)CSc2cc(C)ccc2C)cn1 | ? | -22 | 0% | 16µM* | 13% | 7%
COc1cc(/C=N/NS(=O)(=O)c2ccc(Br)cc2)ccc1O | 3% | 24 | -16% | 4% | 0% | 0%
SMILES | DT40 TDP1 CPT | IL1B secr inh | uPA surface inh | TDP1 cell noCPT | HT1080 IDH1KD tx | HT1080NT lethal
CCn1c(SCC(=O)Nc2nccs2)nnc1-c1ccc(S(=O)(=O)N2CCCCCC2)cc1 | 16µM* | 0 | 2% | 18µM* | -9% | -19%
CCCN(CC(=O)Nc1ccccc1C)C(=O)c1ccc(OCc2c(C)noc2C)cc1 | -1% | -4 | -2% | -16% | 0% | 6%
CC[C@]1(C(=O)OC)[C@H]2C(=O)N(C)C(=O)[C@H]2[C@H]2CN=C(SCc3ccc(C#N)cc3)N21 | -10% | 1 | 20% | -4% | 2% | 17%
C[C@]12C(=O)N(c3ccccc3)C(=O)N1[C@@H]1c3ccccc3OC[C@@H]1[C@H]2c1ccccc1 | 15µM* | -4 | 6% | 16µM* | -7% | 24%
CC(C)(C)C(=O)Nc1c(C(=O)N2CCN(c3ccc(F)cc3)CC2)oc2ccccc12 | 18µM* | . | . | 15µM* | . | .
CCc1nc2c(OCc3ccc(C(=O)OC)cc3)cccn2c1N(C)C(=O)c1ccc(OC)cc1 | ? | 4 | . | ? | -12% | -2%
CCOC(=O)Nc1ccc2c(c1)N(C(=O)CCN(C)C)c1ccccc1CC2 | -13% | -69* | -7% | -5% | -8% | -4%
N#Cc1c(C(F)(F)F)cc(-c2cccs2)nc1SCC(=O)Nc1ccccc1F | -28% | . | . | ? | . | .
N#Cc1c(NCCN)nc(-c2ccccc2)c2c1CCCC2 | ? | -55* | -4% | ? | ? | ?
Cc1ccccc1OCC(=O)N(Cc1ccc(N(C)C)cc1)C1CCS(=O)(=O)C1 (stereo not drawn) | -20% | -21 | 0% | -25% | 6% | 0%
CCCCCCCCN1C(=O)[C@H](CC(=O)NCCCOCCCC)C[C@@]2(C(=O)OC)CCCCC=C12 | 13µM* | -78* | . | 18µM* | ? | ?
COc1ccc(C(CNC(=O)c2ccc(-c3ccccc3Cl)o2)N2CCOCC2)cc1 (stereo not drawn) | 23µM* | -76* | -2% | 16µM* | 0% | 1%
Cc1ccc(OCC(=O)N(Cc2ccc(N(C)C)cc2)CC2CCCO2)cc1C (stereo not drawn) | 15µM* | . | . | 15µM* | . | .
CC(C)[C@H](NC(=O)c1ccccc1)C(=O)NCCc1ccccc1 | -18% | 1 | -1% | ? | 19% | -13%
O=C(Nc1cccs1)Nc1c(F)c(F)cc(F)c1F | -12% | 16 | -9% | -5% | 11% | 3%
CC(Sc1nc2ccccc2c(=O)n1CCCN1CCOCC1)C(=O)N1CCc2ccccc21 (stereo not drawn) | -1% | 9 | -1% | 5% | 2% | -22%
